# Screening data (PubChem)
# This is a sample that favours compounds with a hit; in the whole collection about 4.6% have one here.
# Vaccinia mCherry: qHTS for Stage-Specific Inhibitors of Vaccinia Orthopoxvirus: mCherry Reporter Primary qHTS; Vaccinia virus mCherry reporter infection, fluorescence; Potency, µM (series often up to 36.5 µM), for inactives: at the highest dose activity change, negative = inhibition, hits mostly inhibitors; 0.63% of 310,000 active; AID 720579, 2013; calls by dose curve; tested in A549 cells; also: nearly all actives have a fitted effect of over 35% in size
# MARV entry inh: qHTS for inhibitors of binding or entry into cells for Marburg Virus; Marburg virus pseudotyped entry inhibition, cell reporter; Potency, µM (titrated, usually from 37.8 µM), for the others: at the top dose activity change, negative = inhibition, usual class: inhibitors; 1.8% of 300,000 active; AID 540276, 2011; calls by dose curve; tested in HEK293 cells
# LASV entry inh: qHTS for Inhibitors of binding or entry into cells for Lassa Virus. Lassa virus pseudotype entry inhibition, cell reporter. Potency, µM (highest dose often 37.9 µM), inactives show at the top dose activity change, negative = inhibition, hits mostly inhibitors. 1.2% of 300,000 active; calls by dose curve; tested in HEK293 cells; also: nearly all actives have a fitted effect of over 50% in size
# HCV inhibitor: qHTS Assay for Inhibitors of Hepatitis C Virus (HCV); 3.4% of 340,000 active; Potency, µM (series often up to 41.8 µM), without a hit: at the top dose activity change, negative = inhibition, usual class: inhibitors; Huh7.5.1 HCVcc-Cre infection, luciferase reporter, 44 h; active = well fitted inhibition curve with a large enough effect; inconclusive = small, poorly fitted or top-dose-only effect, or another doubt; inactive = no such curve, though single readings can be large or run the other way
#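 Cells (1,000/well) were plated 4 h before compound, then infected with HCVcc-Cre virus (~0.5 moi). After 44 h further culture, infection was read as luciferase luminescence following a 15 min substrate incubation at room temperature.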
# VACV Venus inh: qHTS for Stage-Specific Inhibitors of Vaccinia Orthopoxvirus: Venus Reporter Primary qHTS; Potency, µM (highest dose often 36.5 µM), without a hit: top-dose activity change, negative = inhibition, hits mostly inhibitors; 0.46% of 330,000 active; Vaccinia virus Venus reporter expression, fluorescence; calls by dose curve; tested in A549 cells; also: nearly all actives have a fitted effect of over 30% in size
# * marks the source's active call; other numbers are inactive results; i = inactive; ? = inconclusive; / = no result shown; [ ] = remark or other dose. % is scaled to controls: 0 for no effect and ±100 for the full control effect; potency is read from the fitted curve at half-maximal effect.
SMILES,Vaccinia mCherry,MARV entry inh,LASV entry inh,HCV inhibitor,VACV Venus inh
O=[N+]([O-])c1ccc(NN=Cc2ccc(O)cc2)nc1,?,?,?,-22%,-2%
Cc1ccc(S(=O)(=O)N(c2cccc(C(F)(F)F)c2)C2C=CS(=O)(=O)C2)cc1 (stereo unspecified),-18%,-23%,-2%,10µM*,-8%
COC(C[C@@H](O)CC(=O)[C@@H](C)OCc1ccccc1)OC,-15%,/,/,35%,4%
O=C(Nc1nccs1)c1ccc(COc2ccccc2Br)o1,-30%,?,-22%,11µM*,?
CC(C)c1nn2c(=O)cc(COC(=O)c3cccc(NC(=O)c4cccs4)c3)nc2s1,-12%,/,4%[46.1 µM],/,-3%
CC(=O)CSc1ncnc2sc3c(c12)CCCC3,-15%,?,-13%,10µM*,-17%
O=C(COC(=O)CC(c1ccccc1)c1ccccc1)NCc1ccccc1,/,1%,12µM*,-18%,/
CC1=CC(=O)C(C(C)C)=C/C1=N/OS(=O)(=O)c1ccccc1,/,/,/,6.3µM*,/
NC(=S)N=Nc1c(O)n(Cc2ccc(Br)cc2)c2ccccc12,1µM*,?,?,1µM*,1µM*
COc1ccc(CCNC(=O)c2cc(C)nc3c2c(C)nn3-c2ccccc2)cc1OC,-11%,/,18%[46.1 µM],/,-7%
CCOC(=O)c1c(-c2ccc(-c3ccccc3)cc2)csc1NC(=O)CCN1CCOCC1,?,?,10µM*,?,?
COC(=O)N[C@@H](C=Cc1ccco1)[C@]1(C(=O)OC)CCCC1=O,/,3%[14.2 µM],/,/,/
CCN(CC)CCNc1ncnc2c1[nH]c1ccc(OC)cc12,/,-3%,/,/,/
COCCCNc1ncnc2c1sc1nc(-c3ccco3)c3c(c12)CC(C)(C)OC3,-13%,-20%,?,?,-11%
COC(=O)c1cccc(NC(=S)NCCC2=CCCCC2)c1,-22%[1.46 µM],-24%,?,13µM*,?
COc1cc(/C=C2\SC(=O)N(CCN)C2=O)ccc1OS(=O)(=O)c1cc(C)ccc1C,-28%,?,?,13µM*,-24%
CC(=O)N1CCN(Cc2nc3cc(NC(=O)c4ccccc4C)ccc3n2C)CC1,/,-7%,7%,-12%,-14%
COC(=O)C[C@H]1c2ccccc2S(=O)(=O)N1c1ccc(N(C)C)cc1,-21%,/,/,/,-10%
CC(CCN1CCCc2nc(C)c(C)cc21)=NOC[C@@H](C)[C@H](OCc1ccccc1)C(C)C,/,-24%[14.2 µM],/,/,/
Cc1cc2c(=Cc3ccc(N(C)C)cc3)c3ccccc3n2[n+]1C,21%,?,2.2µM*,1.3µM*,254%
NS(=O)(=O)c1ccc(CCNCc2ccccc2OCc2ccc(Cl)cc2)cc1,-12%,?,?,13µM*,-14%
CC(=O)CC(=O)NC(=NC1CCCCC1)Nc1nc(C)cc(C)n1,/,?,-6%,11µM*,/
C=CCn1cc(/C=N\NC(=O)c2cc3c(ccc4ccccc43)o2)c2ccccc21,/,-22%,-27%,10µM*,-15%
CCN(CCNC(=O)[C@H]1C=C(OC)C(=O)C[C@H](c2ccccc2)[C@@H]1C)C(C)=O,/,-18%[14.2 µM],/,/,/
Cc1sc2nc(-c3ccncc3)[nH]c(=O)c2c1-c1ccccc1,/,-9%,4%,4%,/
SMILES,Vaccinia mCherry,MARV entry inh,LASV entry inh,HCV inhibitor,VACV Venus inh
Cc1noc(C)c1S(=O)(=O)NCCc1csc2nc(-c3ccc(F)cc3)nn12,-7%,/,-14%[46.1 µM],/,-14%
Cc1ccc(CSCCNC(=O)CN(c2cccc(C)c2C)S(=O)(=O)c2ccccc2)cc1,-29%,?,?,/,-20%
COc1ccc(C(=O)C2CCN(C(=O)c3ccc(F)cc3)CC2)cc1,i,-20%,4%,25µM*,-1%
COc1ccc(C=CC2=CC3(C)CC2(C)C(c2ccc(OC)cc2)CC3=O)cc1 (stereo unspecified),/,-13%[14.2 µM],/,/,/
Cc1c(C(=O)NC2CCN(Cc3ccccc3)C2)oc2c(Cl)cccc12 (stereo unspecified),?,?,10µM*,-20%,-10%
Cc1cc(/C=N/NC(=O)c2cccs2)c(C)n1-c1ccccc1,/,?,2.1µM*,?,/
COc1ccccc1N1CCN(C(=O)CN2C(=O)c3cccc4cccc(c34)C2=O)CC1,-16%,?,?,?,-2%
COc1ccc(Nc2ncc(C(=O)N3CCN(c4ccc(F)cc4)CC3)c3ccccc23)cc1,-21%,?,?,11µM*,-15%
CCOC(=O)c1c(C)[nH]c(C)c1S(=O)(=O)NCC(=O)N(C)c1ccc(C)c(C)c1,-16%,/,5%[46.1 µM],/,3%
CCCN(CCC)CCCNC(=O)Cn1ncc2c3ccccc3n(Cc3ccccc3F)c2c1=O,-13%,?,?,/,-5%
Cc1nc(N)nc(N)c1-c1ccc(Cl)c(Cl)c1,1µM*,?,1µM*,?,1µM*
COc1ccc(N2CCn3c2nc2c3c(=O)n(CCc3ccccc3)c(=O)n2C)c(OC)c1,/,2%,/,/,/
Cc1cccc(OCC(=O)N/N=C\c2cc3c(cc2[N+](=O)[O-])OCO3)c1C,-22%,-13%,?,11µM*,-12%
O=c1c2ccccc2cnn1-c1ccc2ccccc2c1,/,?,10µM*,-21%,/
O=C(NCCc1nc(-c2ccccc2)cs1)c1ccc(Br)cc1,?,14%,6%,11µM*,-30%
C=CCOC(=O)C(C(C)=O)[C@@H](NC(=O)OC)c1ccc2ccccc2c1 (stereo partly specified),/,23%[14.2 µM],/,/,/
O=C(NCCCN1CCCC1=O)c1ccc2c(=O)n(-c3ccccc3F)c(=S)[nH]c2c1,-5%,-12%,-3%,?,4%
COC(=O)c1ccc(NC(=O)CC2C(=O)N(c3ccc(Cl)cc3)C(=O)N2Cc2cccs2)cc1 (stereo unspecified),-6%,/,-22%[46.1 µM],/,-12%
Cc1cc2ncn(S(=O)(=O)c3ccc(S(N)(=O)=O)cc3)c2cc1C,/,/,/,-15%,/
